The target of the first test is SRSF protein kinase 3 (Homo sapiens) (UniProt Q9UPE1). To be noted: at 1 µM.
SRSF protein kinase 3 (Homo sapiens), sequence (Q9UPE1 whole entry): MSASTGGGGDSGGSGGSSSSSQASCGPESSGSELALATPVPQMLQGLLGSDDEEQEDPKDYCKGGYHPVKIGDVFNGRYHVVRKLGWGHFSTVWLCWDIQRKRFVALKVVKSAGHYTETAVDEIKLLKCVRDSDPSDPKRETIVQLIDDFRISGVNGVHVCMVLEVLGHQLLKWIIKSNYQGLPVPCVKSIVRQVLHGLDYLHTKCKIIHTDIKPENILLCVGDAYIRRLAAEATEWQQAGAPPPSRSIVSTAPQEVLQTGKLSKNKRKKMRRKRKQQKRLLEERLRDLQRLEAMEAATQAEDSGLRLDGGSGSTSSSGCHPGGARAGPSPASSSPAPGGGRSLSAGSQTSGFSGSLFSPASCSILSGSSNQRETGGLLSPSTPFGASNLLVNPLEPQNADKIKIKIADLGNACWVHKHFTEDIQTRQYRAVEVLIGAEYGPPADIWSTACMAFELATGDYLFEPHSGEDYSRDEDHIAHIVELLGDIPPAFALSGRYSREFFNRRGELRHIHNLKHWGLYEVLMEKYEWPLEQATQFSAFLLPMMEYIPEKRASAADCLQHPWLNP
One may read the residual activity as the signal under treatment as a percentage of the control signal. Take `COc1ccc(COc2ccc(Cc3cnc(N)nc3N)cc2OC)cc1`: the residual activity amounted to 111%. Same read-out and setting: the value for `O=C1Cc2c([nH]c3ccc([N+](=O)[O-])cc23)-c2ccccc2N1` was 100%. Take `c1ccc(-c2cnc(Nc3ccc(OCCN4CCCC4)cc3)s2)cc1`: the residual activity was 108%. The same measure, in the same setting: the result for `Nc1ncnc2c1c(-c1ccc(Oc3ccccc3)cc1)cn2C1CCCC1` reads 106%; that for `O=C(NC(NC(=S)Nc1ccc(F)c([N+](=O)[O-])c1)C(Cl)(Cl)Cl)C(c1ccccc1)c1ccccc1` (configuration not stated), 98%; that for `NCCNc1ncc(C(N)=O)c(Nc2cccc(C(F)(F)F)c2)n1`, 108%. Still for that read-out and setting: the result for `O=C(O)/C=C/c1cc(Br)c(Br)c(Br)c1Br` reads 124%; that for `CC(C)(C)n1nc(Cc2cccc3ccccc23)c2c(N)ncnc21`, 116%; that for `O=C(CCCc1ccc(-c2ccccc2F)cc1)Nc1ccc(O)cc1`, 105%. Still for that read-out and setting: the value for `CCN(CC)CCNC(=O)c1c(C)[nH]c(/C=C2\C(=O)Nc3ccc(Cl)cc32)c1C` was 98%; that for `CC(C)[C@H](CO)Nc1nc(Nc2cc(N)cc(Cl)c2)c2ncn(C(C)C)c2n1` was 40%. On to `O=C1Nc2ccc(Cl)cc2/C1=C/c1cc(Cl)c(O)c(Cl)c1`, for which the residual activity worked out at 100%.

Regarding `CC(C)(C)c1nc2c3ccc(F)cc3c3c(=O)[nH]ccc3c2[nH]1`, the residual activity is 79%.

Take `O=C1Cc2c([nH]c3ccc(Br)cc23)-c2ccccc2N1`: the residual activity was found to be 98%. The same measure, in the same setting: the result for `O=c1cc(N2CCNCC2)oc2c(-c3ccccc3)cccc12` reads 103%; that for `O=C1NC(=O)c2c1c1c3ccccc3[nH]c1n1cncc21`, 82%; that for `NC(=O)Nc1sc(-c2ccc(F)cc2)cc1C(N)=O`, 96%.

As for `O=C(c1ccccc1)c1ccc(N2CCOCC2)cc1O`, the residual activity is 113%.

The target is the same in another test. To be noted: at 10 µM.
Regarding `Nc1ncnc2c1cnn2-c1ccccc1`, the residual activity came to 23%.

Turning to `COc1ccc(COc2ccc(Cc3cnc(N)nc3N)cc2OC)cc1`, the residual activity is 82%. Same read-out and setting: the result for `O=C1Cc2c([nH]c3ccc([N+](=O)[O-])cc23)-c2ccccc2N1` reads 100%; that for `O=c1cc(N2CCOCC2)oc2c1ccc1ccccc12`, 70%; that for `N#C/C(=C\c1ccc(O)c(O)c1)C(=O)NCc1ccccc1`, 88%. Still for that read-out and setting: the result for `c1ccc(-c2cnc(Nc3ccc(OCCN4CCCC4)cc3)s2)cc1` reads 78%; that for `Nc1ncnc2c1c(-c1ccc(Oc3ccccc3)cc1)cn2C1CCCC1`, 96%; that for `NCCNc1ncc(C(N)=O)c(Nc2cccc(C(F)(F)F)c2)n1`, 75%. As for `O=C(O)/C=C/c1cc(Br)c(Br)c(Br)c1Br`, the residual activity was 100%.

On to `CC(C)(C)n1nc(Cc2cccc3ccccc23)c2c(N)ncnc21`, for which the residual activity amounted to 80%. The same measure, in the same setting: the value for `O=C(CCCc1ccc(-c2ccccc2F)cc1)Nc1ccc(O)cc1` was 94%; that for `CSc1nc(-c2ccc(F)cc2)c(-c2ccnc(NC(C)c3ccccc3)c2)[nH]1` (configuration not stated) was 86%. As for `CCN(CC)CCNC(=O)c1c(C)[nH]c(/C=C2\C(=O)Nc3ccc(Cl)cc32)c1C`, the residual activity came out at 61%.

Regarding `CC(C)[C@H](CO)Nc1nc(Nc2cc(N)cc(Cl)c2)c2ncn(C(C)C)c2n1`, the residual activity was determined as 12%. The same measure, in the same setting: the value for `O=C1Nc2ccc(Cl)cc2/C1=C/c1cc(Cl)c(O)c(Cl)c1` was 71%; that for `O=C1Cc2c([nH]c3ccc(Br)cc23)-c2ccccc2N1` was 87%. On the same count and under the same terms, the result for `O=c1cc(N2CCNCC2)oc2c(-c3ccccc3)cccc12` reads 89%.

For the compound `O=C1NC(=O)c2c1c1c3ccccc3[nH]c1n1cncc21`, the residual activity came to 63%. On the same count and under the same terms, the result for `NC(=O)Nc1sc(-c2ccc(F)cc2)cc1C(N)=O` reads 67%.

The values are drawn from ChEMBL document CHEMBL2218924, “A broad activity screen in support of a chemogenomic map for kinase signalling research and drug discovery” (Biochem J, 2013).
